Reference: paper PMC4336329 (PLoS ONE, 2015)
Hit rate of the full screen: of about 310,000 compounds, about 14,000 (4.5%) showed an effect of 50% or more. The effect is printed as a negative number. The full list was thinned out, with strong results kept by preference.

The compounds below were run against human ether-à-go-go-related gene (hERG) potassium channel (human, UniProt Q12809) (assay: primary screen, population patch clamp on CHO cells stably expressing hERG; higher = less effect of the substance).
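Also: peak tail current of the secondary pulse compared with the same well before compound.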

human ether-à-go-go-related gene (hERG) potassium channel, sequence (Q12809 whole entry, looked up): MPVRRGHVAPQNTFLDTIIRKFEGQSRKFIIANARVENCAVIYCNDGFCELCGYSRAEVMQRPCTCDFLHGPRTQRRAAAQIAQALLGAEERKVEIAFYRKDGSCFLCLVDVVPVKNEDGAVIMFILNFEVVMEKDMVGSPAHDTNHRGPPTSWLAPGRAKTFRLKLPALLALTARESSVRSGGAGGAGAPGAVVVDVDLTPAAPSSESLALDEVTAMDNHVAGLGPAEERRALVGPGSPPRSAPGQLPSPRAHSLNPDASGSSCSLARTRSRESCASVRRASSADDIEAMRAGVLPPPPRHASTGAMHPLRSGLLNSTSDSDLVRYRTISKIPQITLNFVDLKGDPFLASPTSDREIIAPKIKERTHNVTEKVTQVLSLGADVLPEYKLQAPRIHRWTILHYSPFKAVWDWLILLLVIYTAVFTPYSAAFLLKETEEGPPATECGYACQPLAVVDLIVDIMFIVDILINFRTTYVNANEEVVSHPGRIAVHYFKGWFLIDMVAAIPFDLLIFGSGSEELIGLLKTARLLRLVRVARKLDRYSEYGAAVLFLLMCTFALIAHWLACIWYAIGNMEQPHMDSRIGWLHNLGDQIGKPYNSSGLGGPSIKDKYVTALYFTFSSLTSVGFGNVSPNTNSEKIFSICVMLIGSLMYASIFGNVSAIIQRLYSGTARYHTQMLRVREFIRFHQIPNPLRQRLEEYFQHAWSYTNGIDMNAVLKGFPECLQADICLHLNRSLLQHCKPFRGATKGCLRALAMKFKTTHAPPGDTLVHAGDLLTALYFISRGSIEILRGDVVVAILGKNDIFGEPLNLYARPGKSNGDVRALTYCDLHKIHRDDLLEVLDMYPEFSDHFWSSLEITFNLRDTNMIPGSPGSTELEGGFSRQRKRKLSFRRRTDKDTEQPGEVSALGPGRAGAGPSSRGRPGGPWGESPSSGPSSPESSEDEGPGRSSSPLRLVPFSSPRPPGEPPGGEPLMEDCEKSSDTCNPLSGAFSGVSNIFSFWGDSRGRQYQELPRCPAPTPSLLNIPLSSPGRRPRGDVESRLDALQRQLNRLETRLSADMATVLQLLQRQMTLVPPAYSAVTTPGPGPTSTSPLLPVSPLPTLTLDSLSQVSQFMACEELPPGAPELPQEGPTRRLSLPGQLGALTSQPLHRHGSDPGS

| SMILES | hERG current change (%, negative = inhibition) at 10uM [%] |
| --- | --- |
| Cc1ccc(NC(=O)Cn2c(=O)cnc3ccccc32)cc1S(=O)(=O)N1CCCCC1 | -50.8 |
| Cc1nnc(SCc2nnc(-c3ccccc3Br)o2)n1-c1ccccc1 | -14.6 |
| O=C(O)c1ccc(Cn2cc(Cl)cn2)cc1 | 18.7 |
| CCOc1ccc(OCC(=O)OCC(=O)N2CCN(C(=O)c3ccco3)CC2)cc1 | -21.9 |
| COc1ccc(/C=N/NC(=O)c2ccn[nH]2)cc1CN1CCOCC1 | -14.8 |
| CCN1CCC2(CC1)N=C(c1ccc(F)cc1)C(=S)N2C(=O)c1ccc(C(C)(C)C)cc1 | -10.8 |
| OCCC1CN(Cc2cccn2-c2nccs2)CCN1Cc1ccc(F)c(F)c1 (stereo not drawn) | -80.7 |
| CC(C)(C)n1nc2c(c1NC(=O)COc1ccc(Cl)cc1)CS(=O)(=O)C2 | -46.5 |
| O=C(c1ccc(F)cc1)N1CCN2C(=O)c3ccccc3C12c1ccccc1 (stereo not drawn) | -31.5 |
| Cc1cc(C)n2cc(CSc3ccc(Cl)cc3)nc2n1 | -64.9 |
| Cc1c(C(=O)OCC(=O)N(C)c2ccccc2)oc2ccccc12 | 3.17 |
| CN(C)CCN(C(=O)COc1ccc(Cl)cc1)c1nc2cc3c(cc2s1)OCO3 | -5.52 |
| Cc1cccc(OCC(=O)NNC(=O)C2CCN(c3ncnc4sc(C)c(C)c34)CC2)c1 | -48.2 |
| Cl.c1ccc(SCCOCCN2CCOCC2)cc1 | 14.3 |
| COc1ccc(N2CCN(C(=O)c3cc(-c4ccc(F)cc4)[nH]c3C)CC2)cc1 | -67.4 |
| O=C(CN1CCOCC1)Nc1scc(-c2ccccc2)c1C(=O)N1CCOCC1 | -34.9 |
| CCOC(=O)C(=O)Nc1ccc(S(=O)(=O)N2CCOCC2)cc1OC | 4.78 |
| CN(/N=C/c1cccc(Br)c1)C1=NS(=O)(=O)c2ccccc21 | -11.8 |
| Cc1ccc(S(=O)(=O)NN=C2CCC(C(C)(C)C)CC2)cc1[N+](=O)[O-] (stereo not drawn) | -8.37 |
| O=C(NCCCc1ccncc1)C1CCC(=O)N(Cc2ccc(Cl)cc2)C1 (stereo not drawn) | -61.1 |
| C#C[C@]1(O)CC[C@H]2[C@@H]3CCC4=Cc5nc6nc7ccccc7n6cc5C[C@]4(C)[C@H]3CC[C@@]21C | -56.8 |
| COc1cccc(CNC(=O)CCC2CCCN(C(=O)CCc3c(C)noc3C)C2)c1 (stereo not drawn) | -2.56 |
| OC(COc1ccccc1)CN1CCN(c2ncccn2)CC1 (stereo not drawn) | -22.9 |

| SMILES | hERG current change (%, negative = inhibition) at 10uM [%] |
| --- | --- |
| O=C(Cn1nnc(-c2ccccc2)n1)NNC(=O)c1ccc(Br)cc1 | 17.6 |
| O=C(O)C(=O)O.c1ccc(-c2ccccc2OCCOCCN2CCNCC2)cc1 | 2.27 |
| Cc1ccc(-n2c(SCC(=O)NCc3ccco3)nnc2-c2cccnc2)c(C)c1 | -34.4 |
| Cc1c(C(=O)N2CCCCC2)c(S(=O)(=O)N2CCN(c3ccc(Cl)cc3)CC2)c(C)n1C | -55.7 |
| O=C(COC(=O)c1cc([N+](=O)[O-])ccc1N1CCOCC1)Nc1ccc(Cl)cn1 | -61.5 |
| O=c1c(Cc2c(F)cccc2Cl)c(O)ccn1C1CC1 | -11.7 |
| Cc1ccccc1NC(=O)CSc1nnc2ccc(-c3cccnc3)nn12 | -33 |
| CN(CC(=O)N1CCCc2c1c(=O)oc1ccc(O)cc21)Cc1ccccc1 | -67.4 |
| CCNc1nc(NCC)nc(N/N=C(\C)c2ccc(OC)cc2)n1 | -14.1 |
| COc1ccc(CCN(C)C2CCCN(S(=O)(=O)C(C)C)C2)cc1OC (stereo not drawn) | -20.2 |
| COC(=O)C1=C(CCc2ccccc2)NC(=O)NC1c1ccc(Cl)cc1 (stereo not drawn) | -9.59 |
| CCOC(=O)[C@H]1[C@H]2COc3cc(OC)ccc3[C@@H]2N2C(=O)c3cc(OC)c(OC)cc3NC(=O)[C@@]12C | -2.44 |
| N/C(=N\OC(=O)CSc1ccccc1)c1ccccn1 | 6.31 |
| Cc1cc(CNC(=O)Cn2cc([N+](=O)[O-])cn2)c2ccccc2n1 | -11.5 |
| CC1(C)c2ccccc2N(CC(N)=O)C12C=Cc1ccccc1O2 (stereo not drawn) | -26 |
| Cc1ccc(C(C)C)c(OC(=O)/C=C/c2ccccc2)c1 | 9.52 |
| COc1c(S(=O)(=O)NCCN2CCOCC2)ccc(Cl)c1Cl | -16.3 |
| Cn1c(=O)c2c(ncn2C)n(C)c1=O | 10.1 |
| N#Cc1nc(-c2ccco2)oc1NCCc1ccccc1 | -5.59 |
| COc1cccc2cc(C(=O)NCc3ccccc3Cl)c(=O)oc12 | 6.78 |
| Cc1cc(C(=O)CSc2cccc[n+]2[O-])c(C)n1-c1ccccc1 | 13.9 |
| CCCCC(=O)Nc1ccc2c(c1)C(=O)NC2=O | 2.21 |
| O=C(Cn1cnc2sc(-c3ccccc3)cc2c1=O)NCc1ccco1 | -3.75 |

| SMILES | hERG current change (%, negative = inhibition) at 10uM [%] |
| --- | --- |
| CCCN(CCC)CCCNC(=O)CC(C(=O)N1CCc2ccccc21)n1ccnc1 (stereo not drawn) | -0.225 |
| COc1ccc(C(=O)NC2CC2)cc1OC1CCN(Cc2ccccc2)CC1 | -81.6 |
| O=C(NCCCN1CCOCC1)c1ccc(N2CCCC2)c([N+](=O)[O-])c1 | -16.8 |
| CCCCn1c(CNC(C)=O)nc2ccccc21 | 3.5 |
| CCC(Sc1nc2ccccc2o1)C(=O)Nc1nnc(C)s1 (stereo not drawn) | -12.4 |
| CN1CCN(c2nc3ccccn3c(=O)c2/C=C(\C#N)S(=O)(=O)c2ccc(Cl)cc2)CC1 | -51.9 |
| COc1cccc(-c2cccc(NC(=O)C3CCN(Cc4cnn(C)c4)CC3)c2)c1 | -15.6 |
| O=C1c2ccccc2C(=O)N1n1c(=O)[nH]c2ccccc2c1=O | 14.9 |
| Cc1ccc(C)c(N2CCN(CC(=O)Nc3ccc([N+](=O)[O-])cc3C(=O)Nc3ccccc3F)CC2)c1 | -18 |
| CN(C)CCNC(=O)c1c(NC(=O)c2ccccc2)sc2c1CCCC2 | -25.9 |
| O=S(=O)(NC1CCCCC1N1CCN(c2ccc(F)cc2)CC1)c1ccccc1 (stereo not drawn) | -7.05 |
| CC1CCCN(CCOCCOc2ccccc2-c2ccccc2)C1.O=C(O)C(=O)O (stereo not drawn) | -72.9 |
| O=C(Oc1cccc(-n2cnnn2)c1)c1ccco1 | 6.57 |
| CC12CCC(=O)N1C(C(=O)Nc1ccc(Cl)c(S(=O)(=O)N3CCCCC3)c1)CS2 (stereo not drawn) | -34.3 |
| COc1ccccc1NS(=O)(=O)c1cccc(C(=O)NCc2ccccn2)c1 | 13.2 |
| N#Cc1ccsc1NC(=O)C1CCN(C(=O)c2ccc(Cl)cc2)CC1 | -73.2 |
| COCCNC(C(=O)Nc1cc(Cl)cc(Cl)c1)c1ccccc1 (stereo not drawn) | -16.4 |
| CC(C)C[C@H](NC(=O)N1c2ccccc2NC(=O)[C@@H]1C(C)C)C(=O)N[C@@H](Cc1ccccc1)C(=O)O | -2.11 |
| CCOC(=O)c1cnc2cc(C)ccn2c1=O | -7.41 |
| Cc1nn(C)c(Cl)c1CN1CCCC(C(=O)Nc2cccc(-n3cccn3)c2)C1 (stereo not drawn) | -50.2 |
| N=c1c(S(=O)(=O)c2ccc(F)cc2)cc2c(=O)n3ccccc3nc2n1CC1CCCO1 (stereo not drawn) | -40.8 |
| Cc1ccc(C(=O)Nc2ccc(CN3CCCCC3)cc2)c(C)c1 | -35.2 |
| Brc1cc2c(cc1Br)OCCOCCOCCO2 | -11.5 |

| SMILES | hERG current change (%, negative = inhibition) at 10uM [%] |
| --- | --- |
| CCc1ccc(CN(C)C(=O)C2CCC(=O)N(Cc3ccccn3)C2)cc1 (stereo not drawn) | -1.48 |
| NC(=O)COc1ccc2oc(=O)cc(-c3cc4ccccc4o3)c2c1 | 7.27 |
| COc1ccccc1CNCc1cc(OC)c(OC)cc1OC | -10.3 |
| C=CCOC(=O)C1=C[C@@H](c2csc3ccccc23)[C@H](CCCO)[C@@H](OCC)O1 | -27.7 |
| O=C(c1ccco1)N1CCN(CC(O)COc2ccc3oc4ccccc4c3c2)CC1 (stereo not drawn) | -66.4 |
| CCOc1ccc(S(=O)(=O)NCCC(=O)OC(C)C(=O)N2CCc3ccccc32)cc1 (stereo not drawn) | -22.6 |
| Cc1cccc(-c2nnc(SCC(=O)Nc3cc(C)on3)n2C)c1 | 1.68 |
| CSc1ccc(CN2CCN(CCC(C)C)C(CCO)C2)cc1 (stereo not drawn) | -63.3 |
| COC(=O)c1cccc(NC(=O)C23CC4CC(C2)CC(n2cncn2)(C4)C3)c1 | -25.4 |
| Cc1ccc(S(=O)(=O)N(C)CCCC(=O)Nc2ccncc2)cc1 | -63 |
| O=C1CCC(c2ccccc2)=NN1 | 9.05 |
| OC(COCc1ccco1)CN1CCN(C(c2ccccc2)c2ccccc2)CC1 (stereo not drawn) | -73.4 |
| COC(=O)CN=C1OC(=O)N2C(=O)C3=C4[C@@H](C[C@H]5C(=O)N(c6ccccc6)C(=O)[C@H]5[C@H]4[C@@]12Cc1ccccc1)[C@H]1C(=O)N(c2ccccc2)C(=O)[C@H]1[C@H]3C | 4.25 |
| O=C(Nc1nnc(COc2ccc(Cl)cc2)s1)c1cccs1 | -6.91 |
| Cc1cccc(C)c1NC(=O)C(NC=O)c1ccc(Cl)cc1 (stereo not drawn) | 0.758 |
| Cc1cc2nc3n(c2cc1C)CC1CC(C(=O)NCc2ccccc2)N(C)C31 (stereo not drawn) | -31.4 |
| CCCCCn1nc(C(=O)N(CC(C)C)c2c(N)n(CCCC)c(=O)[nH]c2=O)c2ccccc2c1=O | -76.6 |
| COc1ccc2sc(-c3ccccc3OC)c(-c3ccc4c(c3)OCCO4)c2c1 | 17.2 |
| COc1ccc(OCC(=O)O/N=C(\N)c2ccc(OC)c(OC)c2)cc1 | 7.84 |
| CCOc1c(OC(C)=O)ccc(/C=C/c2ccc3cccc(OC(C)=O)c3n2)c1[N+](=O)[O-] | -4.23 |
| CCC(OCC(O)CN1CCCCC1)c1ccccc1.Cl (stereo not drawn) | 16.9 |
